# Data from PubChem BioAssay AID1159580 (chemical genetic matrix, 2015).
# Several values for one entry are separate records, joined by “and”; a condition that tells them apart may be missing. Equal entries are not always repeated. The campaign covered roughly 5,500 compounds. About 2,000 (36%) were called active. Roughly 18% stayed inconclusive and do not appear here. The list shows a part of the results. Unmarked numbers belong to inactive results. Rule as the data show it: active = normalized growth mostly below about 0.91 (no sharp cut-off); inconclusive = no clear call, values can overlap the other calls; inactive = mostly above about 0.92.
# Experiment: chemical genetic growth profiling, strain panel (AID 1159580);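 also: tested at 20 µM; growth read once vehicle control cultures reached saturation at 30 °C; 1 = growth at the plate median or of vehicle wells; lower values mean less growth of the strain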
# Conditions: growth OD
structure (smiles),measurement,setting,value
CN(C)CCC=C1c2ccccc2C=Cc2ccccc21,normalized growth,"S. cerevisiae deletion strains, locus YKL009W, strain mrt4, stronger effect = lower value",0.959
same,normalized growth,"S. cerevisiae deletion strains, locus YKL068W, stronger effect = lower value",0.982
same,normalized growth,"S. cerevisiae deletion strains, locus YKL085W, strain MDH1 (second series), stronger effect = lower value",0.975
same,normalized growth,"S. cerevisiae deletion strains, locus YKL085W, strain MDH1, stronger effect = lower value",0.975
same,normalized growth,"S. cerevisiae deletion strains, locus YKL160W, strain elf1, stronger effect = lower value",0.958
same,normalized growth,"S. cerevisiae deletion strains, locus YKL190W, strain CNB1, stronger effect = lower value",0.977
same,normalized growth,"S. cerevisiae deletion strains, locus YKR001C, strain vps1, stronger effect = lower value",1.01
same,normalized growth,"S. cerevisiae deletion strains, locus YKR026C, strain gcn3, stronger effect = lower value",0.998
same,normalized growth,"S. cerevisiae deletion strains, locus YKR091W, strain srl3, stronger effect = lower value",0.971
same,normalized growth,"S. cerevisiae deletion strains, locus YLL001W, strain dnm1, stronger effect = lower value",1.01
same,normalized growth,"S. cerevisiae deletion strains, locus YLL026W, stronger effect = lower value",0.985
same,normalized growth,"S. cerevisiae deletion strains, locus YLL041C, strain sdh2, stronger effect = lower value",0.984
same,normalized growth,"S. cerevisiae deletion strains, locus YLR027C, strain aat2, stronger effect = lower value",0.98
same,normalized growth,"S. cerevisiae deletion strains, locus YLR039C, strain RIC1, stronger effect = lower value",1.35 [resistant] (active)
same,normalized growth,"S. cerevisiae deletion strains, locus YLR058C, strain SHM2, stronger effect = lower value",0.99
same,normalized growth,"S. cerevisiae deletion strains, locus YLR102C, strain apc9, stronger effect = lower value",0.985
same,normalized growth,"S. cerevisiae deletion strains, locus YLR113W, strain HOG1, stronger effect = lower value",1.04
same,normalized growth,"S. cerevisiae deletion strains, locus YLR221C, strain rsa3, stronger effect = lower value",1
same,normalized growth,"S. cerevisiae deletion strains, locus YLR258W, strain gsy2, stronger effect = lower value",0.989
same,normalized growth,"S. cerevisiae deletion strains, locus YLR262C, strain YPT6 (second series), stronger effect = lower value",1.02
same,normalized growth,"S. cerevisiae deletion strains, locus YLR262C, strain YPT6, stronger effect = lower value",1.53 [resistant] (active)
same,normalized growth,"S. cerevisiae deletion strains, locus YLR268W, strain sec22, stronger effect = lower value",0.99
same,normalized growth,"S. cerevisiae deletion strains, locus YLR320W, strain mms22, stronger effect = lower value",1.01
same,normalized growth,"S. cerevisiae deletion strains, locus YLR330W, strain CHS5, stronger effect = lower value",0.987
same,normalized growth,"S. cerevisiae deletion strains, locus YLR342W, strain FKS1 (second series), stronger effect = lower value",0.903
same,normalized growth,"S. cerevisiae deletion strains, locus YLR342W, strain FKS1, stronger effect = lower value",0.979
same,normalized growth,"S. cerevisiae deletion strains, locus YLR357W, strain rsc2, stronger effect = lower value",1.01
same,normalized growth,"S. cerevisiae deletion strains, locus YLR370C, strain arc18, stronger effect = lower value",0.988
same,normalized growth,"S. cerevisiae deletion strains, locus YLR371W, strain rom2, stronger effect = lower value",0.992
same,normalized growth,"S. cerevisiae deletion strains, locus YLR384C, strain iki3, stronger effect = lower value",0.991
same,normalized growth,"S. cerevisiae deletion strains, locus YLR418C, strain cdc73, stronger effect = lower value",0.811 (active)
same,normalized growth,"S. cerevisiae deletion strains, locus YML016C, strain PPZ1, stronger effect = lower value",0.996
same,normalized growth,"S. cerevisiae deletion strains, locus YML032C, strain rad52, stronger effect = lower value",1.01
same,normalized growth,"S. cerevisiae deletion strains, locus YML120C, strain ndi1, stronger effect = lower value",1
same,normalized growth,"S. cerevisiae deletion strains, locus YML124C, strain tub3, stronger effect = lower value",0.997
same,normalized growth,"S. cerevisiae deletion strains, locus YMR058W, strain fet3, stronger effect = lower value",0.968
same,normalized growth,"S. cerevisiae deletion strains, locus YMR078C, strain ctf18, stronger effect = lower value",0.984
same,normalized growth,"S. cerevisiae deletion strains, locus YMR125W, strain sto1, stronger effect = lower value",0.95
same,normalized growth,"S. cerevisiae deletion strains, locus YMR129W, stronger effect = lower value",0.99
same,normalized growth,"S. cerevisiae deletion strains, locus YMR205C, strain PFK2, stronger effect = lower value",1
same,normalized growth,"S. cerevisiae deletion strains, locus YMR223W, strain ubp8, stronger effect = lower value",0.951
same,normalized growth,"S. cerevisiae deletion strains, locus YMR231W, strain pep5, stronger effect = lower value",0.989
same,normalized growth,"S. cerevisiae deletion strains, locus YMR263W, strain SAP30, stronger effect = lower value",1
same,normalized growth,"S. cerevisiae deletion strains, locus YMR307W, strain GAS1, stronger effect = lower value",1.01 and 0.999
same,normalized growth,"S. cerevisiae deletion strains, locus YNL067W, strain RPL9B, stronger effect = lower value",0.994
same,normalized growth,"S. cerevisiae deletion strains, locus YNL071W, strain lat1, stronger effect = lower value",0.99
same,normalized growth,"S. cerevisiae deletion strains, locus YNL153C, strain GIM3, stronger effect = lower value",1.04 and 1
same,normalized growth,"S. cerevisiae deletion strains, locus YNL175C, strain NOP13, stronger effect = lower value",1.06
same,normalized growth,"S. cerevisiae deletion strains, locus YNL183C, strain NPR1, stronger effect = lower value",0.955
same,normalized growth,"S. cerevisiae deletion strains, locus YNL197C, strain WHI3, stronger effect = lower value",1.02
same,normalized growth,"S. cerevisiae deletion strains, locus YNL209W, strain ssb2, stronger effect = lower value",0.925 (active)
same,normalized growth,"S. cerevisiae deletion strains, locus YNL224C, strain SQS1, stronger effect = lower value",1.01
same,normalized growth,"S. cerevisiae deletion strains, locus YNL233W, strain BNI4, stronger effect = lower value",1.02
same,normalized growth,"S. cerevisiae deletion strains, locus YNL248C, strain rpa49, stronger effect = lower value",0.959
same,normalized growth,"S. cerevisiae deletion strains, locus YNL250W, strain rad50, stronger effect = lower value",0.985
same,normalized growth,"S. cerevisiae deletion strains, locus YNL271C, strain bni1, stronger effect = lower value",0.986
same,normalized growth,"S. cerevisiae deletion strains, locus YNL298W, strain CLA4, stronger effect = lower value",0.988
same,normalized growth,"S. cerevisiae deletion strains, locus YNL307C, strain MCK1, stronger effect = lower value",0.994
same,normalized growth,"S. cerevisiae deletion strains, locus YNL322C, strain KRE1 (second series), stronger effect = lower value",0.992
same,normalized growth,"S. cerevisiae deletion strains, locus YNL322C, strain KRE1, stronger effect = lower value",0.977
same,normalized growth,"S. cerevisiae deletion strains, locus YNR049C, strain mso1, stronger effect = lower value",0.978
same,normalized growth,"S. cerevisiae deletion strains, locus YNR052C, strain pop2, stronger effect = lower value",0.948
same,normalized growth,"S. cerevisiae deletion strains, locus YOL006C, strain TOP1, stronger effect = lower value",0.852
same,normalized growth,"S. cerevisiae deletion strains, locus YOL012C, strain htz1",0.956
same,normalized growth,"S. cerevisiae deletion strains, locus YOL147C, strain pex11, stronger effect = lower value",0.996
same,normalized growth,"S. cerevisiae deletion strains, locus YOR001W, strain rrp6, stronger effect = lower value",0.965
same,normalized growth,"S. cerevisiae deletion strains, locus YOR061W, strain CKA2, stronger effect = lower value",0.99
same,normalized growth,"S. cerevisiae deletion strains, locus YOR069W, strain VPS5, stronger effect = lower value",0.983
same,normalized growth,"S. cerevisiae deletion strains, locus YOR070C, strain gyp1, stronger effect = lower value",0.966
same,normalized growth,"S. cerevisiae deletion strains, locus YOR080W, strain dia2, stronger effect = lower value",0.98
same,normalized growth,"S. cerevisiae deletion strains, locus YOR083W, strain WHI5 (second series), stronger effect = lower value",1.08
same,normalized growth,"S. cerevisiae deletion strains, locus YOR083W, strain WHI5, stronger effect = lower value",0.945
same,normalized growth,"S. cerevisiae deletion strains, locus YOR106W, strain vam3, stronger effect = lower value",0.89
same,normalized growth,"S. cerevisiae deletion strains, locus YOR136W, strain idh2, stronger effect = lower value",1.03
same,normalized growth,"S. cerevisiae deletion strains, locus YOR144C, strain elg1, stronger effect = lower value",1
same,normalized growth,"S. cerevisiae deletion strains, locus YOR184W, strain ser1, stronger effect = lower value",1.04
same,normalized growth,"S. cerevisiae deletion strains, locus YOR231W, strain MKK1, stronger effect = lower value",1.02
same,normalized growth,"S. cerevisiae deletion strains, locus YOR265W, strain rbl2, stronger effect = lower value",0.983
same,normalized growth,"S. cerevisiae deletion strains, locus YOR270C, strain vph1, stronger effect = lower value",0.809
same,normalized growth,"S. cerevisiae deletion strains, locus YOR290C, strain snf2, stronger effect = lower value",0.958
same,normalized growth,"S. cerevisiae deletion strains, locus YOR316C, strain cot1, stronger effect = lower value",0.988
same,normalized growth,"S. cerevisiae deletion strains, locus YPL051W, strain arl3, stronger effect = lower value",0.964
same,normalized growth,"S. cerevisiae deletion strains, locus YPL078C, strain atp4, stronger effect = lower value",0.989
same,normalized growth,"S. cerevisiae deletion strains, locus YPL106C, strain sse1, stronger effect = lower value",0.927
same,normalized growth,"S. cerevisiae deletion strains, locus YPL240C, strain hsp82, stronger effect = lower value",0.985
same,normalized growth,"S. cerevisiae deletion strains, locus YPL241C, strain CIN2, stronger effect = lower value",0.978 and 1
same,normalized growth,"S. cerevisiae deletion strains, locus YPL256C, strain CLN2, stronger effect = lower value",1.01
same,normalized growth,"S. cerevisiae deletion strains, locus YPR119W, strain clb2, stronger effect = lower value",0.998
same,normalized growth,"S. cerevisiae deletion strains, locus YPR141C, strain kar3, stronger effect = lower value",0.987
same,normalized growth,"S. cerevisiae deletion strains, locus YPR163C, strain tif3, stronger effect = lower value",0.988
same,normalized growth,"S. cerevisiae deletion strains, locus YPR167C, strain met16, stronger effect = lower value",0.992
same,normalized growth,"S. cerevisiae deletion strains, strain wtn01, stronger effect = lower value",0.981
same,normalized growth,"S. cerevisiae strains, strain wild type, stronger effect = lower value",0.99
